Assay outcomes: PubChem BioAssay, National Center for Advancing Translational Sciences (NCATS)
Rab9 prom act: Rab9 promoter activation; 2.8% of 320,000 active; AID 485297; Huh7 Rab9 promoter-luciferase reporter, luminescence, 24 h; Potency, µM (series often up to 9.22 µM), without a hit: at the highest dose activation, negative = inhibition, usual class: activators; note: % of control where 0% means no effect; nearly all actives have a fitted effect of over 60% in size
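Huh7 reporter line, Rab9 promoter upstream of luciferase. Compound exposure 24 h at 37 °C in reduced-serum medium with 10% FBS. Read-out: luminescence.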
SMN2 splice enh: SMN2 splice variant enhancement | Potency, µM (titrated, usually from 46.1 µM), for the others: at the highest dose activity change, positive = activation, actives largely listed as activators | HEK293 SMN2-luciferase splicing reporter, luminescence, 30-36 h | 2.8% of 210,000 active | AID 1458; note: % of control where 0% means no effect; nearly all actives have a fitted effect of over 55% in size
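HEK293 cells carry an SMN2 minigene-luciferase reporter in which exon 7 inclusion puts luciferase in frame. Cells were seeded at 2000 cells/well, attached for 10-12 hours, then exposed to compounds for 30-36 hours at 37C before ONE-Glo luminescence.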
p53 reactivation: mutant p53 re-activation in reporter cells; AID 504706; H1299 p53-A138V BP100-luciferase reporter, luminescence, 24 h; 0.063% of 320,000 active; Potency, µM (doses to about 92.2 µM), for inactives: at the top dose activity change, positive = activation, usual class: activators; note: % of control where 0% means no effect; nearly all actives have a fitted effect of over 45% in size
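p53-null H1299 cells stably carrying temperature-sensitive p53-A138V and a BP100-luciferase reporter were pinned with compounds (4-point, 1:5 series) and held 24 hrs at 37 deg C. Luminescence was read 10 min after detection reagent.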
FLuc modulator: counter-screen for miR-21 project: firefly luciferase inhibitors or activators. purified FLuc, Km substrates, luminescence inhibition. Potency, µM (doses to about 57.5 µM), inactives show at the highest dose activity change, negative = inhibition, usual class: inhibitors. 6.9% of 360,000 active. P08659. AID 588342;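 note: plate controls were vehicle for no effect and reference inhibitor for full effect; nearly all actives have a fitted effect of over 55% in size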
Target sequence (P08659 whole entry, looked up): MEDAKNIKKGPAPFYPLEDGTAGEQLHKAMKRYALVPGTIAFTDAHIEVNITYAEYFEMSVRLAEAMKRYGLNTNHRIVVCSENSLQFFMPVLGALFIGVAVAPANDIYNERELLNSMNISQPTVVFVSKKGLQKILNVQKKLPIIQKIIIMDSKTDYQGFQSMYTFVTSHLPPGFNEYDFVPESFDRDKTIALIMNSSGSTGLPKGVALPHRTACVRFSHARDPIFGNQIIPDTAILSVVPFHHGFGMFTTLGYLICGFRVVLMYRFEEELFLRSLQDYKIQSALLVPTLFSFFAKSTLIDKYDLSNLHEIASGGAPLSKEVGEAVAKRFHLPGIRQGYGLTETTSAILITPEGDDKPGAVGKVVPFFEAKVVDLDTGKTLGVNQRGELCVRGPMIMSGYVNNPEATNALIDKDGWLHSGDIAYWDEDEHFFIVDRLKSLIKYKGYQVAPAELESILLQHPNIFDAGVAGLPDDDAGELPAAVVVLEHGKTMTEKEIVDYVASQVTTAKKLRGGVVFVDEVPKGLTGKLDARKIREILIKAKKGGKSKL
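Purified P. pyralis luciferase, 10 nM final, with Km-level 10 uM D-luciferin and 10 uM ATP in 50 mM Tris acetate pH 7.5, 10 mM Mg acetate, 0.01% Tween-20, 0.05% BSA; 6-point qHTS titration about 60 µM downward; luminescence read.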
NPC1 prom act: NPC1 promoter activation | Huh7 NPC1 promoter luciferase reporter, 24 h | Potency, µM (top dose mostly 9.22 µM), inactives show at the highest dose activation, most hits filed as activators | 2.4% of 320,000 active; note: % of control where 0% means no effect; nearly all actives have a fitted effect of over 60% in size
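Luciferase expression driven by the NPC1 promoter was measured in stably transfected Huh7 cells after a 24 h compound incubation, using a luciferase reagent and a luminescence read.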
ELG1 genotox: genotoxicity induction in ELG1-luciferase HEK293T cells; HEK293T ELG1-luciferase reporter, luminescence, 16 h; Potency, µM (top dose mostly 46 µM), for inactives: top-dose activity change, positive = activation, actives largely listed as activators; 1.3% of 330,000 active; note: % of control where 0% means no effect; nearly all actives have a fitted effect of over 60% in size
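Genotoxic stress is detected as increased luminescence from luciferase-tagged ELG1 in HEK293T cells, measured with ONE-Glo after a 16 hr treatment at 37 °C.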
Active calls of the source: *; ? = inconclusive; · = not tested or not shown; [ ] = remark or other dose. Sampled rows, rich in hits. Any-hit rate of the full collection: about 7.3%. Calls come from the whole dose curve; as a rule, active = well fitted curve in the direction sought with a large enough effect; inconclusive = small, poorly fitted or top-dose-only effect, or another doubt; inactive = no such curve, though single readings can be large; an effect the other way counts as inactive or inconclusive. Potency is the fitted concentration of half-maximal effect.

SMILES	Rab9 prom act	SMN2 splice enh	p53 reactivation	FLuc modulator	NPC1 prom act	ELG1 genotox
CSc1ncc(C(=O)Nc2ccc(C)c(Cl)c2)c(-c2ccccc2)n1	·	·	·	-13%	·	·
Cc1nn2c3c(cnc2c1-c1ccccc1)C(=O)CCC3	?	-1%	24%	15µM*	?	?
COc1cccc(C(=O)Nc2nc(-c3ccc(Br)cc3)ns2)c1	·	·	·	-13%	·	·
Cc1ccccc1C(=O)Nc1ccc2nc(SCC(=O)N3CCc4ccccc43)sc2c1	·	·	·	-16%	·	·
COc1cc(C)ccc1OCc1cc(C(=O)N2CCCCCCC2)no1	4.5µM*	·	?	21µM*	?	?
Cn1c(N)c(C(=O)c2cc(-c3ccncc3)nc3ccccc23)c(=O)n(C)c1=O	0%	12%	-2%	24µM*	-2%	?
CCOc1ccc2nc(N3CCC(C(=O)Nc4c(C)cccc4C)CC3)sc2c1	·	-4%	·	-13%	·	·
N/C(=N\OC(=O)C12CC3CC(CC(C3)C1)C2)c1ccccn1	20%	23%	?	7.6µM*	17%	?
CC(=O)c1cccc(NC(=O)c2cnn3ccccc23)c1	3.2µM*	·	?	12µM*	5µM*	12µM*
COc1ccccc1NC(=O)Cn1c(=O)n(CC(=O)NCc2ccccc2Cl)c(=O)c2sccc21	·	-11%	·	-5%	·	·
COc1cc2ccccc2cc1C(=O)Nc1ccccc1N1CCN(S(C)(=O)=O)CC1	·	-7%	·	0%	·	·
O=C(/C=C/c1cccc(Oc2ccccc2)c1)N1CCOCC1	1.6µM*	·	20%	15µM*	?	?
CCOc1cc(S(=O)(=O)n2c(C)nc3ccccc32)ccc1F	-9%	-30%	-6%	-1%	1%	-14%
COCCNC(=S)NNC(=O)c1cc(-c2cccnc2)nc2ccccc12	0%	·	15%	8.5µM*	-2%	1%
Nc1c(-c2cccs2)cnc2c(-c3ccc(F)cc3)cnn12	0.35µM*	·	?	0.48µM*	0.45µM*	2.6µM*
COC(=O)c1ccccc1S(=O)(=O)Oc1ccc(-c2ccc(C(=O)O)cc2)cc1	6%	·	1%	-14%	11%	3%
O=C1N=C(N2CCOCC2)S/C1=C\c1cccs1	24%	·	4%	?	3%	9%
CC(C)C(C)(C#N)NC(=O)CSc1nnc(C(F)(F)F)n1C (centres undefined)	9%	?	-20%	7%	1%	-3%
Cc1ccc(C(=O)NC(=S)Nc2ccc3c(c2)OCCO3)c(C)c1	?	15%	19%	9.5µM*	?	?
CN(C)c1ccc(CN(C(=O)c2cc3ccccc3oc2=O)C2CCS(=O)(=O)C2)cc1 (centres undefined)	?	·	13%	12µM*	2.8µM*	?
Cc1nn2cc(-c3ccc(-c4ccccc4)cc3)nc2s1	?	?	27%	0.54µM*	0.63µM*	0.82µM*
C/C(=N\NC(=O)c1c(Cl)cnn1C)c1cccc(NC(=O)c2ccc(C)cc2)c1	?	·	16%	2.4µM*	?	4%
O=C(Nc1ccc2oc(-c3ccc4ccccc4c3)nc2c1)c1ccc2c(c1)OCCO2	?	-35%	22%	-1%	?	7%
CSc1ccccc1NC(=O)c1cc2ncc(Br)cn2n1	?	3.2µM*	4%	8.5µM*	4%	?
N#Cc1ccccc1COc1ccc(/C=C/C(=O)O)cc1	-18%	-18%	-11%	2.4µM*	-5%	-2%
SMILES	Rab9 prom act	SMN2 splice enh	p53 reactivation	FLuc modulator	NPC1 prom act	ELG1 genotox
CC(C)C[C@@H](CC(=O)N[C@H](CC(=O)N[C@@H]1CCCC[C@H]1C(=O)N[C@H](CC(=O)N[C@@H](CCC(=O)O)CC(=O)O)Cc1ccccc1)C(C)C)NC(=O)[C@@H]1CNCC[C@H]1N	·	0%	·	·	·	·
O=C(COc1ccccc1)NC1=NCCS1	-2%	-28%	20%	7.6µM*	-5%	15µM*
Cc1ccc(S(=O)(=O)N2CCc3cc(C(=O)Nc4c(F)cccc4F)ccc32)cc1	·	-2%	·	-3%	·	·
CC(=O)OCC(=O)Nc1ccc(N=Nc2ccccc2)cc1	2.8µM*	6.3µM*	?	12µM*	2.8µM*	23µM*
Cc1nnc(NCc2cccc(Cl)c2)c2ccccc12	11%	·	-3%	5%	-1%	-1%
Cc1ccccc1-c1coc2cc(O)ccc2c1=O	-5%	4%	-6%	-3%	-1%	-2%
COCCCNC(=S)NNC(=O)c1ccc(C(C)(C)C)cc1	-2%	·	-3%	-4%	-2%	-4%
NNC(=O)c1ccc(COc2ccc3c(c2)CCC3)o1	4µM*	16µM*	?	?	?	3%
CCN(CC(=O)O)C(=O)c1cccnc1	·	-12%[9.22 µM]	·	·	·	·
CC(C(=O)N1CCN(c2ccc(Cl)cc2)CC1)c1ncc(C(F)(F)F)cc1Cl (centres undefined)	-4%	-25%	2%	3%	1%	-9%
O=C1C(C=NCCCN2CCCC2=O)=C(O)c2ccccc21	?	?	18%	19µM*	?	18µM*
COc1ccc(NC(=O)c2onc(C)c2Cl)cc1	3.2µM*	·	16%	15µM*	3.5µM*	?
O=C(CCCN1C(=O)/C(=C/c2ccccc2Cl)SC1=S)NNC(=O)c1ccccc1Cl	-27%	-35%	-24%	7.6µM*	-21%	-3%
COc1cc(C(=O)N2CCN(C(=O)c3cc(-c4ccc(Br)cc4)n[nH]3)CC2)cc(OC)c1OC	2%	·	9%	11µM*	1%	2%
O=c1[nH]c2ccccc2nc1/C=C/c1ccc(O)cc1	3.5µM*	·	9%	6.7µM*	?	?
COc1cc(C(=O)NCc2cn3ccccc3n2)cc(OC)c1OC	-3%	8%	-7%	-2%	-4%	6%
COc1cc(NC(=O)c2cccc3c2C(=O)N(Cc2cccnc2)C3)cc(OC)c1OC	-8%	?	-5%	1%	-6%	0%
Cc1ccc2c(CN3CCC(C)CC3)cc(=O)oc2c1C	?	·	20%	17µM*	?	?
CN(C)Cc1ccc(C(C)(C)C)cc1-c1cc(C(C)(C)C)ccc1CN(C)C	·	2%[9.22 µM]	·	·	·	·
O=C(O)c1ccc(NC(=O)c2cc3ccccc3o2)cc1	?	6.3µM*	-7%	2.1µM*	?	?
CCOC(=O)C1CCCN(c2ncnc3c2nnn3C)C1 (centres undefined)	·	·	·	0%	·	·
CCc1ccc(NC(=O)c2ccccc2NC(=O)C2CCCO2)cc1 (centres undefined)	3.5µM*	13µM*	?	17µM*	3.5µM*	12µM*
O=C(N/N=C/c1cccnc1)c1ccc([N+](=O)[O-])cc1Cl	-3%	·	22%	?	-1%	-2%
COc1cc(OC)c(OC)cc1CNCCCSc1nnnn1C	·	·	·	-1%	·	·
Cc1ccc(NC(=O)CNCc2cccs2)c(Br)c1	19%	·	·	27µM*	30%	?
